High-throughput results deposited in PubChem by National Center for Advancing Translational Sciences (NCATS).
Only some compounds are listed: those with a hit (about 6% of all), similar ones and a draw of the others.
VDR inh = inhibitors of human vitamin D receptor. VDR-SRC2-3 peptide fluorescence polarization, 2 h. Potency, µM, without a hit: max response, negative = inhibition, usual class: inhibitors. 0.93% of 400,000 active
Target sequence (P11473 whole entry, looked up): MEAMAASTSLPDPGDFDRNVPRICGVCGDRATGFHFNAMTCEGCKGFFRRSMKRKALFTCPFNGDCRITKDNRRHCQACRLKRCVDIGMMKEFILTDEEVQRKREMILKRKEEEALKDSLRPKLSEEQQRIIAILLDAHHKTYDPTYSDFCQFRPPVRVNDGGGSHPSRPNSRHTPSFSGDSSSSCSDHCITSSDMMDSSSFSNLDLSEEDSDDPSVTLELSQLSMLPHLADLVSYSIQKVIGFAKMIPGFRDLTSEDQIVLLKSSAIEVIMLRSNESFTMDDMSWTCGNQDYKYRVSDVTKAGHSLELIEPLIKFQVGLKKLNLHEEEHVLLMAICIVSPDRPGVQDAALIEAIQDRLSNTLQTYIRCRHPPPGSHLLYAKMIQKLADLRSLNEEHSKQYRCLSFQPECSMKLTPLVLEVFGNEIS
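FP read-out; VDR + SRC2-3 coactivator peptide; 23 nl compound by pintool; 2 h RT incubation; reagents held at 4 deg C, protected from light.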
Sfp PPTase inh = Sfp phosphopantetheinyl transferase inhibition; Biochemical Sfp PPTase activity, qHTS; Potency, µM, inactives show largest response in the series, negative = inhibition, hits mostly inhibitors; 3.5% of 310,000 active;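 note: the enzyme is Sfp with the accession as filed and its product quenches rhodamine fluorescence; 0% = enzyme reaction without inhibitor and -100% = no enzyme wells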
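Compounds were incubated with enzyme (final 15 nM) for 15 min at room temperature before substrate addition started the reaction. Fluorescence at 525 nm excitation, 598 nm emission was recorded immediately and after 30 minutes.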
PLK1 PBD block = PLK1 (human) polo-box domain binding inhibition. P53350. Plk1 PBD binding of FITC phosphopeptide, fluorescence polarization. Potency, µM, for the others: max response, negative = inhibition, usual class: inhibitors. 2.8% of 360,000 active. AID 720504; note: series mostly up to about 57 µM; nearly all actives have a fitted effect of over 65% in size
Tau fibril FP = tau fibrillization inhibition (FP). P10636. K18 P301L tau heparin fibrillization, Alexa594 FP, 6 h. Potency, µM (series often up to 57.7 µM), without a hit: at the highest dose activity, negative = inhibition, actives largely listed as inhibitors. 0.39% of 280,000 active. AID 1468; note: nearly all actives have a fitted effect of over 55% in size
Target sequence (P10636 561-689 P618L limits assumed): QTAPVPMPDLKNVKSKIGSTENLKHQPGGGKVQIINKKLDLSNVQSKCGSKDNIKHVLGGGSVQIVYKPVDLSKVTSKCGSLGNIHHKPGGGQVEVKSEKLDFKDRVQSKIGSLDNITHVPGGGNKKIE
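Compound effects on tau fibrillization are measured by Alexa 594 fluorescence polarization (ex 555, em 632 nm). K18 P301L tau is used at 15 uM with 0.24 uM labeled tracer, and 20 uM heparin induces aggregation over 6 hr at 37 C.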
Tau fluor counter = counter-screen for tau fibril formation inhibitors; tau K18 P301L Alexa594 fluorescence, heparin fibrillization; Potency, µM (doses to about 57.7 µM), for the others: at the top dose activity change, negative = decrease; 0.93% of 280,000 active; AID 1463; note: nearly all actives have a fitted effect of over 55% in size
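Human tau K18 P301L (15 uM unlabeled, 0.24 uM Alexa 594-labeled) in 100 mM sodium acetate pH 7 with 20 uM heparin, 6 hr at 37 C. ThT 30 uM added, 1 hr ambient; Alexa 594 FP and total fluorescence read at 555/632 nm.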
Tau fibril ThT = tau fibrillization inhibition (ThT binding) | recombinant tau K18 P301L (four-repeat tau fragment), heparin-induced fibrillization, ThT fluorescence | AID 1460 | Potency, µM (top dose mostly 57.4 µM), for inactives: top-dose activity, negative = inhibition, most hits filed as inhibitors | P10636 | 2.1% of 270,000 active; note: nearly all actives have a fitted effect of over 55% in size
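Tau K18 P301L fragment (15 uM unlabeled plus 0.24 uM Alexa 594-labeled) in 100 mM sodium acetate pH 7 with compound, fibrillization induced by 20 uM heparin for 6 hr at 37 C. Thioflavin T (30 uM) added, fluorescence read after 1 hr (ex 450, em 510 nm).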
Numbers without * were called inactive; u = inconclusive; x = no result shown; [ ] = dose if it differs, or a comment. Calls come from the whole dose curve; as a rule, active = well fitted curve in the direction sought with a large enough effect; inconclusive = small, poorly fitted or top-dose-only effect, or another doubt; inactive = no such curve, though single readings can be large; an effect the other way counts as inactive or inconclusive. Unless noted, % is set by controls: 0 for no effect and ±100 for the full control effect; potency is the fitted concentration of half-maximal effect.

SMILES	VDR inh	Sfp PPTase inh	PLK1 PBD block	Tau fibril FP	Tau fluor counter	Tau fibril ThT
Cc1ccc(NNC(=S)Nc2ccc(C(C)C)cc2)c(C)c1	-17%	-9%	17µM*	-8%	u	14µM*
O=C(NCc1c(Cl)cccc1Cl)c1[nH]c(C(F)(F)F)nc1-c1ccccc1	x	x	2%	x	x	x
CN(c1ccc(C(=O)Nc2ccccc2C(=O)N2CCOCC2)cc1)S(C)(=O)=O	1%	20%	-5%	-4%	-6%	-11%
Oc1ccc(CN2CCN(c3ccccc3)CC2)c2cccnc12	15%	25%	-28%	-7%	-22%	u
CC(=O)N(Cc1ccccc1C)c1cccc(C)c1C	4%	15%	-9%	-2%	-4%	-5%
COC(=O)C(C)Sc1n[nH]c(=S)s1 (centres undefined)	-7%	50µM*	u	-3%	-6%	-9%
COc1ccc(C(=O)N2CCC[C@@]3(CCN(c4cccc(-c5ccccc5)c4)C3)C2)cc1	40µM*	-6%	x	x	x	x
COc1cccc(-c2nc(SCC(=O)Nc3ccc4c(c3)OCCO4)c(-c3ccccc3)[nH]2)c1	4%	x	x	-10%	5.6µM*[quencher]	u
Fc1ccc(-n2c(-c3ccco3)nc3nc4ccccc4nc32)cc1	-9%	5%	-7%	5%	-1%	-1%
Cc1nnsc1S(=O)c1ccc(Cl)cc1 (centres undefined)	-4%	12%	-12%	x	x	x
CCOC(=O)c1c(C)[nH]c(C(=O)CSc2nnc(C3CC3)n2N)c1C	u	-4%	24µM*	-2%	-15%	u
Cc1sc2nc(CSCC(=O)Nc3ccc(N4CCOCC4)cc3)[nH]c(=O)c2c1C	u	u	30µM*	u	-13%	u
Cc1cccc(N2CSC3=C(C#N)C(c4ccc(C)o4)CC(=O)N3C2)c1 (centres undefined)	x	2.8µM*	x	u	-27%	14µM*
COc1ccc(/C=N/Nc2ccccn2)cc1O	-9%	50µM*	2%	9%	-14%	u
CCCOC(=O)c1cc(-c2ccc(/C=C3/C(=O)N(C)C(=O)C(C#N)=C3C)o2)ccc1Cl	50µM*	x	19µM*	x	x	x
COc1ccc(CCN(Cc2ccccn2)C(=S)Nc2cccc(SC)c2)cc1OC	9%	45µM*	-15%	6%	u	-14%
COc1ccc(CNC(=O)c2ccc(-c3nc(CSc4ccccc4)c(C)o3)cc2)c(OC)c1	16%	x	x	3%	-4%	3%
Cc1cccc(CNC(=O)CCCN2C(=O)c3cccnc3Oc3ccccc32)c1	11%	x	x	-5%	-9%	-6%
O=C(Nc1ccc(-c2csc(Nc3ccccc3)n2)cc1)c1cc([N+](=O)[O-])cc(C(F)(F)F)c1	9%	21%	-4%	0%	4µM*[quencher]	3.5µM*
CCCn1cnc2c(c1=O)c1nc3ccccc3nc1n2Cc1ccccc1OC	x	8%	x	-3%	-4%	-14%
C=CCn1c(SCC#N)nc2cc(Cl)ccc2c1=O	-17%	x	x	x	x	x
Cc1nc(C)c(-c2csc(Nc3cccnc3)n2)s1	-4%	-12%	-12%	13%	-25%	u
CC1CCN(C(=O)CSc2nnc(-c3cc4ccccc4cc3O)n2Cc2ccco2)CC1	1%	28µM*	-9%	9%	-9%	u
COc1ccc(OCC(=O)Nc2c(C(=O)N3CCN(c4ccccc4)CC3)oc3ccccc23)cc1	7%	x	x	4%	-28%	-5%
Oc1ccc(N=Nc2n[nH]c(-c3ccc(Cl)cc3)n2)cc1	3%	12%	-6%	4%	u	1.8µM*
SMILES	VDR inh	Sfp PPTase inh	PLK1 PBD block	Tau fibril FP	Tau fluor counter	Tau fibril ThT
C=CCn1c(=O)c2c(nc(-c3ccccc3)n2C)n(C)c1=O	2%	14%	x	-12%	-5%	-2%
COc1ccc(C(=O)Nc2ccccc2C(=O)NC(Cc2c[nH]c3ccccc23)C(=O)O)cc1 (centres undefined)	-9%	-26%	24µM*	5%	-22%	-21%
CCOc1ccc(-c2nc(SC(C(C)=O)C(=O)N(C)C)c3c(=O)n(C)c(=O)n(C)c3n2)cc1 (centres undefined)	18%	x	x	-4%	-4%	-4%
CCOc1ccc(-c2nnn(CCC#N)n2)cc1OC	u	12%	19µM*	-5%	6%	6%
COc1ccc(/C=N/NC(=S)NC2CCS(=O)(=O)C2)cc1OC (centres undefined)	-7%	56µM*	-10%	2%	-16%	-17%
Cc1ccc(CC(=O)Nc2ccc(F)c([N+](=O)[O-])c2)cc1C	-1%	16%	-1%	7%	-29%	-8%
O=S(=O)(c1ccccc1)c1nc(-c2cccs2)oc1SCc1ccc(F)cc1	-6%	x	x	u	u	-17%
Fc1ccccc1CSc1ccc(-c2ccco2)nn1	-13%	56µM*	u	-1%	-17%	-18%
CCOc1cc(C=O)cc(N=Nc2cccc([N+](=O)[O-])c2)c1O	6%	9%	-16%	x	x	x
CCN1CCc2nc3sc(C(=O)N4CCc5ccccc5C4)c(N)c3cc2C1	-14%	45µM*	-17%	x	x	x
COC(=O)c1ccccc1NC(=O)c1ccc(CN2CC(=O)N3CCCCC3C2=O)cc1 (centres undefined)	10%	x	x	7%	-14%	-9%
Nc1ccc2oc(-c3ccccc3Cl)nc2c1	13%	-1%	5%	4%	-18%	u
COc1cccc(Nc2nc(-c3sc(NC(=O)CC(C)C)nc3C)cs2)c1	-6%	14%	-17%	6%	16µM*[quencher]	16µM*
Nc1nc2n(n1)C(c1cccs1)CC(c1ccccc1)N2 (centres undefined)	8%	-17%	-7%	3%	-1%	-2%
COc1ccc(C[C@H]2CN3C(=NC[C@H]3Cc3ccccc3)N2CCNC(=O)c2ccc(C)c(Br)c2)cc1	1%	50µM*	-5%	1%	10%	-17%
CC(=O)c1ccc(OC(=O)/C=C/c2ccccc2)cc1	-19%	28%	1%	x	x	x
COc1cccc(C(=O)COC(=O)C(C)N2C(=O)c3ccccc3C2=O)c1 (centres undefined)	3%	2%	-3%	-4%	-7%	0%
CC(C)(C)OC(=O)N1CCC(C(=O)Nc2cccc(C(=O)NCCCc3ccccc3)c2)CC1	9%	x	1%	x	x	x
O=C(O)c1ccccc1SC1CC(=O)N(c2cccc3ccccc23)C1=O (centres undefined)	-20%	16µM*	30µM*	6%	-10%	x
CCC/C(=N/Nc1ccc(Cl)cc1)c1cnnc(-c2ccccc2)n1	-6%	x	3%	x	x	x
N/C(=N\OC(=O)Cc1ccccc1)c1ccccn1	-5%	14%	12µM*	-11%	-8%	-9%
Cc1ccc2oc(-c3ccc(C)c(NC(=O)/C=C/c4ccc(Cl)cc4)c3)nc2c1	12%	x	x	-16%	-6%	-3%
